{"source": "PubChem BioAssay (NCI)", "note": "The panel holds about 83,000 compounds, 20% with a hit somewhere; the sample as a whole holds those more often.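 The test compound was applied at a single concentration to cells in 96-well plates for 48 hours, and percent growth was recorded.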 Activity calls are given as the source filed them. The calls were made as follows: active = growth percent below 10; inactive = the rest.", "data": [{"system": "HL-60(TB) leukemia", "experiment": "NCI-60 one-dose screen, 48 h (100 = growth as untreated, 0 = no growth, -100 = all killed)", "conditions": "10 µM unless noted", "values": [{"smiles": "Cc1cc(N2CCCCC2)nc(NCc2cc(Nc3ccnc4cc(Cl)ccc34)ccc2F)n1", "growth": "-65.7% (active)"}, {"smiles": "O=C1c2cccc3cccc(c23)C(=O)N1C/C=C/c1ccc2c3c(cccc13)C(=O)N(CCO)C2=O", "growth": "94.2% (inactive)"}, {"smiles": "COc1ccc2c(c1)CCc1[nH]nc(-c3cc(OC)c(OC)c(OC)c3)c1-2", "growth": "-20.4% (active)"}, {"smiles": "CCCCCCCCc1ccc(CCC(N)(CO)CO)cc1", "growth": "-14.1% (active)"}, {"smiles": "Cc1nn2c(/C=C3/C(=O)Nc4ccc(Cl)cc43)c(-c3ccccc3)nc2s1", "growth": "81.5% (inactive)"}, {"smiles": "O=C(O)c1cn(C2CC2)c2cc(N3CCN(C(=O)Nc4nc(-c5ccc(Cl)cc5)cs4)CC3)c(F)cc2c1=O", "growth": "-26.2% (active)"}, {"smiles": "C[N+]1=C(/C=C/c2ccc(O)c3ncccc23)C(C)(C)c2ccccc21", "growth": "32.5% (inactive)"}, {"smiles": "Nc1nc(CSc2n[nH]c(N)n2)nc(Nc2ccccc2)n1", "growth": "92.7% (inactive)"}, {"smiles": "COc1ccc(/C=C/C(=O)c2ccc(NC(=O)CSc3nnc(-c4cc(OC)c(OC)c(OC)c4)o3)cc2)cc1", "growth": "-53.4% (active)"}, {"smiles": "CC(C)(C)OC(=O)CC1(O)CCCCC1", "growth": "106% (inactive)"}, {"smiles": "CSC1=NCCCC1", "growth": "99.8% (inactive)"}, {"smiles": "CCCCOc1nc2c(C)cccc2cc1C1CNC(=O)c2ccccc2N1", "note": "(centres undefined)", "growth": "26.2% (inactive)"}, {"smiles": "COc1cc(/C=C/C(=O)c2c(C)n([O-])c3ccc(Cl)cc3[n+]2=O)cc(OC)c1OC", "growth": "12.7% (inactive)"}, {"smiles": "Nc1nc2ccccc2c2c(=O)c3cc(F)ccc3sc12", "growth": "99.4% (inactive)"}, {"smiles": "NS(=O)(=O)c1ccc(CCn2c(SCC(=O)N/N=C/c3cc4ccccc4[nH]3)nc3ccccc3c2=O)cc1", "growth": "35.2% (inactive)"}, {"smiles": "O=C(Nc1cccc(-n2cc(-c3ccncc3)c(-c3cc(O)cc(Cl)c3)n2)c1)c1ccc(N2CCOCC2)c(C(F)(F)F)c1", "growth": "-46.4% (active)"}, {"smiles": "C[C@]12O[C@H]1[C@H](O)c1c(cc(O)c3c1C(=O)c1cccc(O)c1-3)C2=O", "growth": "100% (inactive)"}, {"smiles": "O=C(CCCCCCC(=O)Nc1ccc2c(c1)/C(=C/c1ccc[nH]1)C(=O)N2)NO", "growth": "16.5% (inactive)"}, {"smiles": "CCc1n(Cc2ccc3ccccc3c2)c2ccccc2[n+]1Cc1ccc2ccccc2c1", "growth": "14.3% (inactive)"}, {"smiles": "C=C(C)[C@@H]1CC[C@]2(C(=O)N3CCN(C)CC3)CC[C@]3(C)[C@H](CC[C@@H]4[C@@]5(C)CC[C@H](OC(=O)c6ccccc6C(=O)O)C(C)(C)[C@@H]5CC[C@]43C)[C@@H]12", "growth": "106% (inactive)"}, {"smiles": "O=C(C[n+]1cccc2ccccc21)c1ccc(O)c(O)c1", "growth": "-20% (active)"}, {"smiles": "Ic1ccccc1-c1ccccc1", "growth": "81.2% (inactive)"}, {"smiles": "O=C(CCC(=O)OC1CCCC1)OC1CCCC1", "growth": "103% (inactive)"}, {"smiles": "NS(=O)(=O)c1ccc(-n2nc(C(=O)N/N=C\\c3ccc(F)cc3)cc2-c2ccc(Cl)cc2)cc1", "growth": "121% (inactive)"}, {"smiles": "O=C(O)C(O)C(O)C(=O)O.[NH-]C1CCCCC1[NH-].[Pt+2]", "note": "(centres undefined)", "growth": "104% (inactive)"}, {"smiles": "O=C(CSc1nc2c(n1Nc1ccccc1)-c1ccccc1SC2)Nc1nccs1", "growth": "102% (inactive)"}, {"smiles": "COc1ccc(-c2c3c(nc4n[nH]c(-c5ccc(Cl)cc5)c24)-c2ccccc2C(=O)C3=O)cc1", "growth": "11.7% (inactive)"}, {"smiles": "Cc1cc2c(-c3nc4ccccc4n3C)c(O)c(O)cc2c(O)c1-c1c(C)cc2c(-c3nc4ccccc4n3C)c(O)c(O)cc2c1O", "growth": "76.7% (inactive)"}, {"smiles": "FC(F)(F)c1ccc(-c2cnc(-n3cc(COCCN4CCCCC4)nn3)nc2NC2CCCCCC2)cc1", "growth": "-63.1% (active)"}, {"smiles": "C#Cc1cc2c(N)c(C(=O)c3cc(OC)c(OC)c(OC)c3)[nH]c2cc1OC", "growth": "-6.26% (active)"}, {"smiles": "N#CC(C#N)C(C#N)C#N", "growth": "98.6% (inactive)"}, {"smiles": "O=[N+]([O-])c1cc(S(=O)(=O)Nc2ccccc2)ccc1Cl", "growth": "71.3% (inactive)"}, {"smiles": "COc1cc(-c2c3c(cn2CCN2CCCCC2)-c2oncc2CC3)cc(OC)c1OC", "growth": "109% (inactive)"}, {"smiles": "Cc1ccc(CNc2c3ccccc3nc3ccccc23)cc1", "growth": "25.5% (inactive)"}, {"smiles": "N=C(N)c1ccc(S(N)(=O)=O)cc1", "growth": "94.9% (inactive)"}, {"smiles": "O=C(CN1C=NC2C(N3CCOCC3)=NC=NC21)c1ccc(Br)cc1", "note": "(centres undefined)", "growth": "102% (inactive)"}, {"smiles": "CC1=C(C(=O)c2ccccc2)C(c2ccc3c(c2)OCO3)NC(=S)N1", "note": "(centres undefined)", "growth": "2.6% (active)"}, {"smiles": "C=C1CCC2C(C)(CO)C(O)CCC2(C)C1C/C=C1/C(=O)OCC1O/C=C/c1ccccc1", "note": "(centres undefined)", "growth": "7.31% (active)"}, {"smiles": "Cn1c(COC(=O)NCCc2ccccn2)nc2c(N3CCOCC3)nc(Cl)nc21", "growth": "-36.9% (active)"}]}]}
